PubChem BioAssay (NCI)
Compounds without any hit were thinned out: in the full panel of roughly 79,000, 15% have a hit. Calls of active or inactive are those of the source. No stated cut-off is given here; in the data, active means growth inhibition above about 70%; inactive means the rest.

Tests used:
[1] = NCI Yeast Anticancer Drug Screen. Data for the rad50 strain (AID 155);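 further: 0% = growth of vehicle-only cultures of the same strain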; details: S. cerevisiae rad50 strain growth inhibition; at 50.0 µM; hits give high values
Procedure, shortened: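 DNA repair mutant yeast, compound exposure, growth read-out; inhibition is taken relative to vehicle.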

[2] = NCI Yeast Anticancer Drug Screen. Data for the mec2-1 strain (AID 157); details: S. cerevisiae mec2-1 strain, at 50.0 µM, hits give high values
Procedure, shortened: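 Mutant yeast (mec2-1) grown with compound; growth inhibition relative to vehicle control reported.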

[3] = NCI Yeast Anticancer Drug Screen. Data for the sgs1 mgt1 strain (AID 161);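 further: 0% = growth of cultures given vehicle only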; details: S. cerevisiae sgs1 mgt1 strain, at 50.0 µM, hits give high values
Procedure, shortened: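 This yeast growth screen uses a strain with defined DNA-repair lesions; compound-treated growth is compared with vehicle-treated growth.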

[4] = NCI Yeast Anticancer Drug Screen. Data for the cln2 rad14 strain (AID 165);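 further: 0% = growth equal to vehicle treated cultures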; details: S. cerevisiae cln2 rad14 strain, at 50.0 µM, hits give high values
Procedure, shortened: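 Readout is yeast growth inhibition versus vehicle-treated controls, using a strain with cln2 and rad14 alterations exposed to compound.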

[5] = NCI Yeast Anticancer Drug Screen. Data for the bub3 strain (AID 167); details: S. cerevisiae bub3 mutant strain, at 50.0 µM, hits give high values
Procedure, shortened: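 In this screen, a yeast mutant lacking normal mitotic checkpoint function is challenged with compound. Relative growth versus vehicle gives the inhibition value.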

[6] = NCI Yeast Anticancer Drug Screen. Data for the mlh1 rad18 strain (AID 175); details: S. cerevisiae mlh1 rad18 strain growth inhibition; at 50.0 µM; hits give high values
Procedure, shortened: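 Genetically defined yeast (DNA repair-deficient) exposed to compounds; growth inhibition determined relative to vehicle.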

Measured: growth inhibition

Cc1ccc(S(=O)(=O)OCC2COC(C(C)C)OC2)cc1 (stereo unspecified)
inactive: [1] 5.45% | [2] -2.95% | [3] 9.3% | [4] 2.15% | [5] 48% | [6] -1.25%

Cc1ccc(C(=O)c2sc(Nc3cccc(C(F)(F)F)c3)c(C#N)c2N)c(C)c1
inactive: [1] 16.8% | [2] 3.35% | [3] 5.9% | [4] 11.2% | [5] 3.05% | [6] -12.6%

Cn1ncc2c(=S)[nH]c(=O)[nH]c21
inactive: [1] 3.7% | [2] -0.2% | [3] -1.1% | [4] -4.95% | [5] 1.05% | [6] -0.1%

CC1(C)CCc2c(cc3c(c2O)CCC(C)(C)O3)O1
inactive: [1] 4.6% | [2] 7.6% | [3] -10.7% | [4] 12.9% | [5] 9.05% | [6] 8.45%

CCCCCCCC/C(C=O)=C\c1ccc(C)cc1
inactive: [1] 53% | [2] 33.8% | [3] 55% | [4] 51.7% | [5] 66% | [6] 62.6%

COc1ccc(CN2CCCN(Cc3ccc(OC)cc3OC)C2c2ccc(N(C)C)cc2)c(OC)c1
inactive: [1] 39.9% | [2] 14.5% | [3] 21.1% | [4] 3.6% | [5] 15.7% | [6] 12.1%

COc1cc(C(O)CCBr)c(OC)cc1C (stereo unspecified)
inactive: [1] -23.2% | [2] -19.8% | [3] -20.2% | [4] -0.85% | [5] -1.4% | [6] 19.9%

c1ccc2[nH]c3[nH]c4[nH]c5ccccc5[nH]c4[nH]c3[nH]c2c1
inactive: [1] -29.2% | [2] -9.2% | [3] -20.6% | [4] -6.2% | [5] -8.5% | [6] -11.8%

CCC/C(Cl)=N\OC(=O)Nc1ccc(OC(F)(F)F)cc1
inactive: [1] 24% | [2] 24.8% | [4] 20.1% | [5] 28.8% | [6] 58.6%
active: [3] 91%

C[C@H](NC(=O)n1c2ccccc2c2ccccc21)C(=O)O
inactive: [1] 2.5% | [2] 5.2% | [3] -20.1% | [4] -5.9% | [5] -1.05% | [6] -2.95%

O=C1ON=C2C3CC4CC12CC1(C3)C(=O)ON=C41
inactive: [1] -3.05% | [2] -6.45% | [3] -3.8% | [4] -1.9% | [5] -12.1% | [6] -19.8%

CSc1ncc(CO)c(Nc2ccccc2Cl)n1
inactive: [1] 2.8% | [2] 14.4% | [3] -19.4% | [4] -14% | [5] 12.3% | [6] 1.55%

c1ccc(N2CCN(CCCN3CCc4c([nH]c5ccccc45)C3c3cccnc3)CC2)cc1 (stereo unspecified)
inactive: [1] -5.55% | [2] -18.1% | [3] -18.8% | [4] 14.1% | [5] -7.9% | [6] -1.8%

CC(NC(=O)C(C)(C)C)c1ccc2c(c1)OCCO2 (stereo unspecified)
inactive: [1] -4.45% | [2] -11.3% | [3] 6.6% | [4] -3.7% | [5] 4.3% | [6] 2.85%

O=C(NC(CO)C(=O)O)c1ccccc1 (stereo unspecified)
inactive: [1] 6.65% | [2] -14.2% | [3] -14.5% | [4] -44.5% | [5] -18.9% | [6] -12.9%

CCOC(=O)NC(=O)c1cn(C2CCCCC2)c(=O)[nH]c1=O
inactive: [1] -14.2% | [2] -3.95% | [3] -5.9% | [4] 21.9% | [5] -0.7% | [6] 3.35%

COc1cc2ccc3c(c2cc1OC)CCc1cn[nH]c1-3
inactive: [1] 2.05% | [2] 3.4% | [3] 8% | [4] 27.4% | [5] 11.8% | [6] 9.45%

CCCCNC(=O)C(CCCC)C(CCC)(CCC)CCCC (stereo unspecified)
inactive: [1] -21.4% | [2] -13% | [3] -16.5% | [4] -35.8% | [5] 55.3% | [6] 3.55%

CC1(C)OC(=O)C(C(N)=O)C1c1ccc(Cl)cc1 (stereo unspecified)
inactive: [1] 6.15% | [2] 0.8% | [3] -5.65% | [4] -3% | [5] -6.25% | [6] 13.8%

COc1ccc(NCc2cnc3nc(N)nc(N)c3c2C)cc1
inactive: [1] 7% | [2] 6.6% | [3] 16.6% | [4] 16.5% | [5] 1.85% | [6] -49%

O=[N+]([O-])C1CCCCC1
inactive: [1] -11.8% | [2] -34.6% | [3] 3.3% | [4] 17.6% | [5] -8.35% | [6] 14.1%

COc1ccc(C2CC(=O)Oc3ccccc3O2)cc1 (stereo unspecified)
inactive: [1] 39% | [2] 16.4% | [3] 32.2% | [4] 27.9% | [5] 23.6% | [6] 38.1%

COC(=O)c1c(C(=O)c2ccccc2)nnn1-c1cccc(C(F)(F)F)c1
inactive: [1] -14.1% | [2] -32.7% | [3] -19% | [4] -3.85% | [5] -28.7% | [6] 0.35%

CC1OC(Cc2ccccc2)OC1C (stereo unspecified)
inactive: [1] 12.4% | [2] 13.8% | [3] 16.7% | [4] 0.4% | [5] 12.6% | [6] 9.9%

COC(=O)C1C(=C(c2ccccc2)c2ccccc2)C1c1ccccc1 (stereo unspecified)
inactive: [1] -1.75% | [2] -15.2% | [3] -11.8% | [4] -11.4% | [5] 6.85% | [6] -8.7%

Nc1ccc2ccccc2c1Cl
inactive: [1] -9.05% | [2] -38.5% | [3] -11.4% | [4] 6% | [5] -44.4% | [6] -11.3%

CC(C(=O)c1ccccc1)C(O)(C(F)(F)F)C(F)(F)F (stereo unspecified)
inactive: [1] -5.15% | [2] 2.6% | [3] 4.25% | [4] -24.4% | [5] -0.85% | [6] -9.05%

CCCCCCOC(=O)C[n+]1ccc(C(N)=O)cc1
inactive: [1] 2.45% | [2] 17.1% | [3] -15.2% | [4] -14.8% | [5] -18.8% | [6] -1.9%

NS(=O)(=O)c1ccc(NC(=O)c2cccn3c(=O)c4ccccc4nc23)cc1
inactive: [1] 6.6% | [2] 9.45% | [3] -7.6% | [4] 27.2% | [5] -0.25% | [6] 14.9%

COC1OC2COC(c3ccccc3)OC2C(NC(C)=O)C1OC(C)=O (stereo unspecified)
inactive: [1] 4.6% | [2] 17.7% | [3] 8.9% | [4] 9.9% | [5] -12.5% | [6] -13.1%

O=C(OCC1OC=C(OC(=O)c2ccccc2)C1OC(=O)c1ccccc1)c1ccccc1 (stereo unspecified)
inactive: [2] 11.7% | [3] 32.3% | [4] 24.9% | [5] -1.85% | [6] 60%
active: [1] 91.8%

CN(C)CCCn1c2ccccc2c2cnccc21
inactive: [1] 0.5% | [2] -10.9% | [3] -17.6% | [4] -54.5% | [5] -48.2% | [6] 14.8%

COC(=O)C1=C(O)c2cc(-c3ccccc3)c(-c3ccccc3)c(C#N)c2NC(=O)C1
inactive: [1] 32.5% | [2] 23.9% | [3] 12.9% | [4] 11.1% | [5] -4.25% | [6] 30.4%

C(/C=C/c1csnn1)=C\c1ccccc1
inactive: [1] 8.9% | [2] 8.85% | [3] -4.2% | [4] 15.8% | [5] 2.35% | [6] 0.5%

O=C1c2ccccc2C(=O)N1CNc1cccc(NCN2C(=O)c3ccccc3C2=O)n1
inactive: [1] -35.8% | [2] -22.1% | [3] -23.1% | [4] 13.4% | [5] -6.5% | [6] -34.8%

O=C1c2ccccc2C(=O)N1Cl
inactive: [1] 8.7% | [2] -4.75% | [3] -37.1% | [4] -0.05% | [5] 2.2% | [6] -5.75%

CC1CN=C(c2ccccc2)C(c2ccccc2)=N1 (stereo unspecified)
inactive: [1] -24.2% | [2] 1.3% | [3] -6.4% | [4] -6.15% | [5] -12.5% | [6] -22.3%

Cc1cccc([B-]23OCC[N+]2(CNC(=O)c2ccccc2O)CCO3)c1 (stereo unspecified)
inactive: [1] -21.6% | [2] -19.8% | [3] -7.5% | [4] -11.6% | [5] -18.4% | [6] -16.8%

O=C(CCCl)Nc1cccc(CCC(=O)c2ccccc2NC(=O)CCCl)c1
inactive: [1] -8.1% | [2] -18.1% | [3] -4.2% | [4] -15.9% | [5] -7.1% | [6] -10.4%

COc1ccc(-n2c(N)c(C#N)c(C#N)c2-c2cccc([N+](=O)[O-])c2)cc1
inactive: [1] 6% | [2] 9.75% | [3] -62.8% | [4] -3.1% | [5] -18.9% | [6] -48.5%

CN(C)C=Nc1cc2c3c(c1)CCCN3CCC2
inactive: [1] 10.8% | [2] -0.5% | [3] 13.3% | [4] 11.8% | [5] -2.6% | [6] 31.4%
